Results taken from PubChem BioAssay (NCI).
This is part of a sample that, as a whole, favours compounds with a hit. Of some 79,000 tested, about 15% had one in any assay. Unmarked numbers belong to inactive results. Active and inactive are the calls of the source. Cut-off read from the data, not from the text of the source: active = growth inhibition above about 70%; inactive = the rest.

test: NCI Yeast Anticancer Drug Screen. Data for the rad50 strain (AID 155);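 note: 0% = growth of vehicle-only cultures of the same strain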; settings: S. cerevisiae rad50 strain growth inhibition; at 50.0 µM; stronger effect = higher value
Outline: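 Relative growth inhibition (compound vs vehicle) was measured in yeast with a defined repair-gene alteration.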

Structure (SMILES) | growth inhibition
COc1cc(C(=O)C/C(CCC(=O)Nc2ccc(Cl)cc2Cl)=N/NC(=O)C(N)=O)ccc1O | -12.8%
CC(CO)N1CCCCCC1 (stereo not given) | -20.4%
CCC(COCC(CC)C(=O)O)C(=O)O (stereo not given) | 11.3%
CCOC(=O)c1c(C)[nH]c(=S)c(C#N)c1-c1ccc(Cl)cc1 | 13%
CCSc1ccc(N=[N+]([O-])c2ccc(SCC)c(Cl)c2)cc1Cl | -5.6%
COc1ccc(Oc2nc(=O)n3ccccc3n2)cc1 | -13.4%
Nc1[nH]c(=S)nc2snnc12 | 3%
O=C1CS(=O)(=O)CN1c1ccc(Cl)c(Cl)c1 | -17.4%
O=C(N=Nc1c(O)[nH]c2ccccc12)C(=O)N=Nc1c(O)[nH]c2ccccc12 | -4.95%
CC(C)OP(=O)(OC(C)C)c1ccc2c(c1)OCCOCCOCCOCCO2 | -2.9%
O=C1c2ccsc2C(=O)c2sc(CO)cc21 | 90.3% (active)
C=C(C)[C@@H]1CC=C(CO)CC1 | 15.7%
CN(C=O)C(C(=O)Nc1cccc2c(OC(=O)C(N(C)C=O)(N(C)C=O)N(C)C=O)c(N=Nc3ccc(S(=O)(=O)Nc4nccs4)cc3)cc(N=Nc3ccc(S(=O)(=O)Nc4nccs4)cc3)c12)(N(C)C=O)N(C)C=O (tested in a mixture with another compound) | 60.1%
O=[N+]([O-])c1cccc(C=NC23CC4CC(CC(C4)C2)C3)c1 | -2.15%
FC(F)(F)c1nc(Nc2ccccc2)c2[nH]cnc2n1 | -16.4%
CC(=O)Cc1nc(N)nc(Nc2ccc(Cl)c(Cl)c2)n1 | -8.9%
CN(C)S(=O)(=O)c1ccc(NC(=O)OC(C)(c2ccccc2)C2CCCCC2)cc1 (stereo not given) | 17.4%
O=C(Nc1ccccc1)Sc1nc2ccccc2s1 | 24.5%
COc1ccc2cc(C(=O)c3ccccc3)c(=O)oc2c1 | -0.1%
CCCCCP(=O)(CCC(C)C)CC(C)C (stereo not given) | 8.95%

Structure (SMILES) | growth inhibition
CCOC(=O)c1cc2c([N+](=O)[O-])cccc2[nH]1 | 18.4%
N#CC(c1ccccc1)C1CCN(Cc2ccccc2)CC1 (stereo not given) | 45.8%
Cc1ccc(NC(=O)c2ccc(Cl)cc2)cc1 | -8.3%
OC1CNC(=S)NC1 | -8.85%
O=C(NCCN1CCOCC1)c1ccc(I)cc1 | 31.8%
CCCCCCCCC(=O)O (tested in a mixture with another compound) | 2.3%
CCCCCNC(=O)C(C)O (stereo not given) | 5.6%
CC(C)=C1CCC(CN2CCOCC2)C1=O (stereo not given) | 25.2%
CC[N+](CC)(CC)Cc1cc2ccccc2n1C(=O)OC | -9.25%
O=C(O)C1C2C=CC(O2)C1C(=O)NCc1ccncc1 (stereo not given) | -10%
N#CC1(c2nc3ccccc3o2)C(=O)C(=O)N(C2C3CC4CC(C3)CC2C4)C(=O)C1=O (stereo not given) | -8.65%
c1ccc2c(c1)ccc1c2ccc2c1cc1ccccn12 | -4.2%
NC(=O)N/N=C/c1cccc2ccccc12 | 24.2%
O/N=C1/CCCCc2ccccc21 | -13.4%
COC(=O)/C=C(/C(=O)OC)C1(C)c2cc(C(=O)OC)c(C(=O)OC)c(N)c2C(=N)N1c1ccccc1 (stereo not given) | -3.75%
CN(C)CC1OCCc2ccccc21 (stereo not given) | 10.1%
O=C1CCC(=O)N1Cc1ccccc1N=[N+]([O-])c1ccccc1CN1C(=O)CCC1=O | -37.2%
C[N+](C)(N)CCS(N)(=O)=O | 0.15%
CCCCCCCCCCCCCCCCCN(C)C(=O)OCC | 23.1%
CN1N(c2ccccc2)C(=O)C2=NC=C(C(=O)c3ccccc3)C(=N)C21C (stereo not given) | 6.2%
